Screening results (PubChem BioAssay)
Rows were chosen to be rich in hits. Some 3.4% of all compounds tested hit in one or more screens of this group.
PLCg1 inh: blocks human PLC-gamma1 enzyme activity. P19174. purified PLC-gamma1, fluorogenic substrate, fluorescence. inhibition, % at 12.2 µM. actives 0.84% (n = 370,000)
ADAM10 inh: inhibits human ADAM10. O14672. actives 0.62% (n = 370,000). AID 720582. recombinant ADAM10, EDANS/DABCYL FRET peptide cleavage, 3 h. inhibition, % at 7 µM;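 active means inhibition above a per-campaign cutoff equal to the mean of compounds falling between control-based bounds plus 3 SD, cut at about 20% in these data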
proKLK7 act: activates the human kallikrein-7 zymogen. actives 0.9% (n = 370,000). P49862. AID 652039. activation, % at 7 µM. purified proKLK7, EDANS-DABCYL substrate fluorescence; 100% is mature enzyme control, 0% vehicle;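 active means activation above the mean of all tested compounds plus 3 SD, computed per campaign excluding outliers beyond control limits, cut at about 13% in these data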
ADAM17 inh: inhibits human ADAM17 | recombinant ADAM17, EDANS/DABCYL FRET peptide cleavage | inhibition, % at 6.95 µM | actives 0.83% (n = 370,000) | AID 720648;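 active means inhibition above the mean of compounds lying between control limits plus 3 SD, set per campaign, cut at about 8.5% in these data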
Target sequence (P78536 215-824 limits assumed): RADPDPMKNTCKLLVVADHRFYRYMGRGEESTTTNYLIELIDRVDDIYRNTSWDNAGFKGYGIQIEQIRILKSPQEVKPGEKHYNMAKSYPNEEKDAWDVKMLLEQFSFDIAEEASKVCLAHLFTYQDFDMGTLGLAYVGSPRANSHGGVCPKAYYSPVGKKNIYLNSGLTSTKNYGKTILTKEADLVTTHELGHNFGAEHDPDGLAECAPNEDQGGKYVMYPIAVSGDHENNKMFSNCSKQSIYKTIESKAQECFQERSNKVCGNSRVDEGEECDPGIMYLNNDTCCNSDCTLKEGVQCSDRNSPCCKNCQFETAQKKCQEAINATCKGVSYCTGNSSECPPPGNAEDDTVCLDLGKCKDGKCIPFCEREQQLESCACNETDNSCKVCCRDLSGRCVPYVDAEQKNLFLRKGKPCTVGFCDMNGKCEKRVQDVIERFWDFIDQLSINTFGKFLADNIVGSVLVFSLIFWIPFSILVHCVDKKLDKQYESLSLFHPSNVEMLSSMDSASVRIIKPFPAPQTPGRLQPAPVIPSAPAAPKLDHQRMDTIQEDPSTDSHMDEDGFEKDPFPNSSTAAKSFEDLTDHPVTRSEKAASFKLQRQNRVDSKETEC
HGIII-sPLA2 inh: Inhibits HGIII-sPLA2 liposome hydrolysis, primary screen; QFRET BODIPY PC-A2 liposome hydrolysis, fluorescence; inhibition, % at 12.2 µM; actives 0.56% (n = 370,000); Q9NZ20;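 active means inhibition above mean plus 3 SD of compounds lying within the high and low control bounds, cut at about 19% in these data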
PLCb3 inh: blocks human PLC-beta3 enzyme activity; inhibition, % at 12.2 µM; actives 0.18% (n = 370,000); Purified PLC-beta3, fluorogenic substrate, fluorescence; in the data active means inhibition above about 11%
PLCgamma1 ctr: inhibits human PLC-gamma1 in PLC-beta3 counter-screen; shares compounds with PLCg1 inh; purified PLC-gamma1, fluorogenic substrate, fluorescence; inhibition, % at 12.3 µM; actives 3.1% (n = 3,300); AID 743258
PLCb3 confirm: human PLC-beta3 inhibition, confirmation | shares compounds with PLCg1 inh | purified PLC-beta3, fluorogenic substrate fluorescence | inhibition, % at 12.3 µM | actives 1% (n = 3,300) | AID 743261; in the data active means inhibition above about 11%
Hits are given with their value; i = inactive; nt = not tested or not shown. Unless noted, no stated cut-off is given here; in the data, active means inhibition above about 9.5%; inactive means the rest.

SMILES	PLCg1 inh	ADAM10 inh	proKLK7 act	ADAM17 inh	HGIII-sPLA2 inh	PLCb3 inh	PLCgamma1 ctr	PLCb3 confirm
Cn1ncc2nnn(-c3ccccc3)c(=O)c21	i	i	i	i	i	i	nt	nt
CC(c1ccccc1)n1cc(C(=O)N2CCCN(Cc3ccccc3)CC2)nn1 (configuration not stated)	i	i	i	i	i	i	nt	nt
COc1cccc(C(=O)NCCN2CCN(c3ccc(Cl)cc3)CC2)c1	9.9	i	i	i	i	i	i	i
CCOC(=O)CN(C(=O)Cn1nnc(-c2ccc(C)cc2)n1)C(CC)C(=O)NC1CCCC1 (configuration not stated)	13	i	i	i	i	i	i	i
CCCC(=O)OC12CCCN(C1)/C(=C/c1cccc(OC)c1)C2 (configuration not stated)	i	i	i	i	i	i	nt	nt
CC(=O)Nc1ccc(OC(=O)c2ccc(Cl)cc2)cc1	i	i	i	i	i	11	i	i
COCCCNC(=S)Nc1c(C)cc(C)cc1C	13.3	i	i	i	i	i	i	i
Cc1cccc(OC(C)C(=O)N(Cc2cccs2)C2CCS(=O)(=O)C2)c1C (configuration not stated)	12.9	i	i	i	i	i	i	i
Cc1ccccc1NC(=O)c1ccc([N+](=O)[O-])o1	i	i	i	i	i	i	nt	nt
O=C(Cn1c(NCCCO)nc2ccccc21)c1ccc(Br)cc1	i	i	i	i	i	12	i	i
COc1cccc(N2CCN(CC(=O)NCc3ccco3)CC2)c1	i	i	i	i	i	i	nt	nt
COc1cccc(C2Nc3ccccc3C(=O)N2Cc2ccccc2)c1 (configuration not stated)	i	i	i	i	i	i	nt	nt
Cn1ncc2nc[nH]c(=O)c21	10.5	i	i	i	i	i	i	i
O=C(NCc1c(F)cccc1F)C1CCCN(c2ncccn2)C1 (configuration not stated)	i	i	i	i	i	i	nt	nt
CO/N=C/c1ccc(Sc2ccc(C)cc2)c([N+](=O)[O-])c1	i	i	i	i	i	i	nt	nt
Cc1ccc(OCC(=O)NNC(=O)c2ccc3c(=O)n4c(nc3c2)CCC4)cc1	i	i	i	i	i	i	nt	nt
C[C@H](CO)N1C[C@H](C)[C@@H](CN(C)S(=O)(=O)c2ccc3c(c2)OCCCO3)OCc2cn(nn2)CCCC1=O	9.5	i	i	i	i	i	i	i
COc1ccc(C(=O)CSc2nnc(-c3cccc(Cl)c3)n2Cc2ccco2)cc1	i	i	i	i	i	i	nt	nt
C[C@H]1CNCCN1c1ccc(N2CCS(=O)(=O)CC2)c(C#N)c1	i	i	i	i	i	i	nt	nt
COc1ccc(NC(=O)c2cc(C3CCCCN3C(=O)c3cc(F)ccc3C)on2)c(C)c1 (configuration not stated)	9.7	i	i	i	i	i	i	i
Cc1ccc(S(=O)(=O)N2CCCC2c2cccc3[nH]cc(C)c23)cc1 (configuration not stated)	i	i	i	i	i	i	nt	nt
CNc1nc(Cl)nc(NC(C)(C)C)n1	i	i	i	i	i	i	nt	nt
Cc1cc(C(=O)NCC2CCCCC2)ccc1[N+](=O)[O-]	10.9	i	i	i	i	i	i	i
Cc1ccc(-c2nc(N)n(C(=O)c3cccnc3)n2)cc1	12	i	i	i	i	i	i	i
CCc1cc2c(=O)c(-c3nc4ccccc4[nH]3)coc2c(CN2CCCCC2)c1O	i	i	i	i	i	i	nt	nt
SMILES	PLCg1 inh	ADAM10 inh	proKLK7 act	ADAM17 inh	HGIII-sPLA2 inh	PLCb3 inh	PLCgamma1 ctr	PLCb3 confirm
CCOC(=O)Cn1cc(CN2C(C(=O)OC)CN(Cc3ccc(F)cc3)CCS2(=O)=O)nn1 (configuration not stated)	i	i	i	i	i	i	nt	nt
Cc1ccc2nsnc2c1S(=O)(=O)NCCc1c(C)[nH]c2ccc(F)cc12	10.2	i	i	i	i	i	i	i
CC(=O)c1cc(-c2ccc3c(c2)OCO3)c(=O)n2c1CCC2	i	i	i	i	i	i	nt	nt
O=C(COC(=O)CCc1nc2ccccc2s1)Nc1cccc(S(=O)(=O)N2CCOCC2)c1	11	i	i	i	i	i	i	i
Cc1ccc(C(NC(N)=O)c2ccccc2)cc1 (configuration not stated)	12.2	i	i	i	i	i	i	i
COc1ccc2cc(C(C)=O)c(=O)oc2c1	i	i	i	i	i	i	nt	nt
O=C(CN1C2=NCCCN2c2ccccc21)c1ccc([N+](=O)[O-])cc1	9.6	i	i	i	i	i	i	i
CC(C)CCNC(=O)Cn1c(=O)oc2cc(S(=O)(=O)N3CCc4ccccc43)ccc21	i	i	i	i	i	11.8	i	i
C[C@@H]1C[C@@H]2O[C@H]2CCCCC(=O)Cc2cc(O)cc(O)c2C(=O)O1	i	i	i	i	i	i	nt	nt
COc1ccc(C)cc1S(=O)(=O)N(CC(=O)N1CCOCC1)c1cc(C)cc(C)c1	10.2	i	i	i	i	i	i	i
COc1ccc(C2SCC(=O)N2CCCN(C)C)cc1 (configuration not stated)	i	i	i	i	i	13	i	i
COC(=O)c1ccc(NCc2cc(O)ccc2O)cc1O	i	i	i	i	i	i	nt	nt
CCOc1ccccc1CNS(=O)(=O)c1cc(-c2cc(C)no2)ccc1OC	i	i	i	i	i	i	nt	nt
CCNC(=O)C1(C)CCN1CCS(=O)(=O)c1ccc(C)cc1 (configuration not stated)	i	i	i	i	i	13	i	i
Cc1ccc(-c2cc(C(=O)NN=Cc3c4ccccc4cc4ccccc34)[nH]n2)cc1C	i	i	i	i	i	i	nt	nt
COc1ccc(NC(=O)COc2ccc(C)cc2)c([N+](=O)[O-])c1	i	i	i	i	i	i	nt	nt
O=C(O)CCC(=O)CCC(=O)c1ccc(Cl)cc1	10.6	i	i	i	i	i	i	i
COc1ccc(CN(C)CC(=O)Nc2ccc(Cl)cc2C(F)(F)F)c(OC)c1	12.6	i	i	i	i	i	i	i
COc1ccc(-c2n[nH]c(C)c2-c2cscn2)c(O)c1	i	i	i	i	i	i	nt	nt
